Data from PubChem BioAssay (NCATS).
Results filed as inconclusive are left out. The source made the active and inactive calls. Calls follow the shape of the dose curve; as a rule, active = well fitted curve in the direction sought with a large enough effect; inconclusive = small, poorly fitted or top-dose-only effect, or another doubt; inactive = no such curve, though single readings can be large; an effect the other way counts as inactive or inconclusive.

Columns and labels:
[1] = molecular target: Rap guanine nucleotide exchange factor 3 (Homo sapiens) (UniProt O95398); assay: Confirmatory qHTS for antagonist of cAMP-regulated guanine nucleotide exchange factor 3 (EPAC1) (AID 1645880); also: nearly all actives have a fitted effect of over 55% in size; also: potency is read from the fitted curve at half-maximal effect
In short: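 Released BODIPY-GDP fluoresces less than Rap1-bound BODIPY-GDP; the signal is followed at 480/540 nm at 5-min intervals over 30 min, after 5 min at room temperature. Reactions contain 100 nM EPAC1, 250 nM RAP1B-BODIPY-GDP and 50 uM GDP; results are normalized to ATA and DMSO.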

[2] = molecular target: Rap guanine nucleotide exchange factor 3 (Homo sapiens) (UniProt O95398); assay: Confirmatory qHTS for agonist of cAMP-regulated guanine nucleotide exchange factor 3 (EPAC1) (AID 1645881); also: nearly all actives have a fitted effect of over 75% in size; also: potency is read from the fitted curve at half-maximal effect;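 as to activation: EPAC1 catalysed release of BODIPY-GDP from Rap1B seen as fluorescence loss; 100% = effect of cAMP agonist control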
[3] = molecular target: Rap guanine nucleotide exchange factor 4 (Homo sapiens) (UniProt Q8WZA2); assay: Confirmatory qHTS for agonist of cAMP-regulated guanine nucleotide exchange factor 4 (EPAC2) (AID 1645884);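 also: nucleotide exchange releases bodipy-GDP from Rap1 and this lowers its fluorescence; nearly all actives have a fitted effect of over 65% in size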; also: potency is read from the fitted curve at half-maximal effect; as to activation: % is scaled to controls: 0 for no effect and ±100 for the full control effect
[4] = molecular target: Rap guanine nucleotide exchange factor 4 (Homo sapiens) (UniProt Q8WZA2); assay: Confirmatory qHTS for antagonist of cAMP-regulated guanine nucleotide exchange factor 4 (EPAC2) (AID 1645885); also: nearly all actives have a fitted effect of over 25% in size; also: potency is read from the fitted curve at half-maximal effect; as to activity change, negative = inhibition: % is scaled to controls: 0 for no effect and ±100 for the full control effect
[5] = molecular target: Rap guanine nucleotide exchange factor 3 (Homo sapiens) (UniProt O95398); assay: Counterscreen qHTS for antagonist of cAMP-regulated guanine nucleotide exchange factor 3 (EPAC1) (AID 1645888); also: % of control where 0% means no effect
In short: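 Measured: fluorescence of BODIPY-GDP bound to Rap1B, which falls as exchange proceeds. Conditions include 50 uM competing GDP, 5 and 30 min reads, and a later cAMP challenge for antagonist detection.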

Rap guanine nucleotide exchange factor 4 (Homo sapiens), sequence (Q8WZA2 whole entry, looked up): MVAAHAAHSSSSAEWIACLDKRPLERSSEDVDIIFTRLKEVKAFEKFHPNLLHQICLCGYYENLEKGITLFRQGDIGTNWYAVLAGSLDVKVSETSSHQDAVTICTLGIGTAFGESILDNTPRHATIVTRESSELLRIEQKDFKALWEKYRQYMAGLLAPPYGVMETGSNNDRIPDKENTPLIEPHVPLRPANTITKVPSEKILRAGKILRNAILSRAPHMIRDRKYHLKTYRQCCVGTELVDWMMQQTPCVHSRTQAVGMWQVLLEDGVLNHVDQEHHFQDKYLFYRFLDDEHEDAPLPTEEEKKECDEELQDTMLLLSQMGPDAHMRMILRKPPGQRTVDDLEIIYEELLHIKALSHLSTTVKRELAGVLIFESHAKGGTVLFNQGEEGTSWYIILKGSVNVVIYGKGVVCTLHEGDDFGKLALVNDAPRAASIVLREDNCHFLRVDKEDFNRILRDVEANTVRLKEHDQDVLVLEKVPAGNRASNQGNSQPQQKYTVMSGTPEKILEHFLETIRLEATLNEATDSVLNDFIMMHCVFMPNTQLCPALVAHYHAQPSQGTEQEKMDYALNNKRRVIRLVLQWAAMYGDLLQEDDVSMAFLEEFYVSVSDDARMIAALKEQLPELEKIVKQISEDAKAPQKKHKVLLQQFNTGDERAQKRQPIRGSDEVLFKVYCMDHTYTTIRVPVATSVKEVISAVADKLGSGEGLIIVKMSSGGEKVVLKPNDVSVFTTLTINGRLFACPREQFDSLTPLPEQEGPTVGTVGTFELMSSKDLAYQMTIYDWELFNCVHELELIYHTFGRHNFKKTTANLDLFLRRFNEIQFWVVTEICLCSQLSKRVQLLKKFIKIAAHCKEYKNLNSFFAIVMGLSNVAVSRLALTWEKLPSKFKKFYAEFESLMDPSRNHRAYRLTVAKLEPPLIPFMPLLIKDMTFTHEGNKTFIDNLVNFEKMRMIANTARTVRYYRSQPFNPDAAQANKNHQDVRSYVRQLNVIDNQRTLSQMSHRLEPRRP
Rap guanine nucleotide exchange factor 3 (Homo sapiens), sequence (O95398 whole entry, looked up): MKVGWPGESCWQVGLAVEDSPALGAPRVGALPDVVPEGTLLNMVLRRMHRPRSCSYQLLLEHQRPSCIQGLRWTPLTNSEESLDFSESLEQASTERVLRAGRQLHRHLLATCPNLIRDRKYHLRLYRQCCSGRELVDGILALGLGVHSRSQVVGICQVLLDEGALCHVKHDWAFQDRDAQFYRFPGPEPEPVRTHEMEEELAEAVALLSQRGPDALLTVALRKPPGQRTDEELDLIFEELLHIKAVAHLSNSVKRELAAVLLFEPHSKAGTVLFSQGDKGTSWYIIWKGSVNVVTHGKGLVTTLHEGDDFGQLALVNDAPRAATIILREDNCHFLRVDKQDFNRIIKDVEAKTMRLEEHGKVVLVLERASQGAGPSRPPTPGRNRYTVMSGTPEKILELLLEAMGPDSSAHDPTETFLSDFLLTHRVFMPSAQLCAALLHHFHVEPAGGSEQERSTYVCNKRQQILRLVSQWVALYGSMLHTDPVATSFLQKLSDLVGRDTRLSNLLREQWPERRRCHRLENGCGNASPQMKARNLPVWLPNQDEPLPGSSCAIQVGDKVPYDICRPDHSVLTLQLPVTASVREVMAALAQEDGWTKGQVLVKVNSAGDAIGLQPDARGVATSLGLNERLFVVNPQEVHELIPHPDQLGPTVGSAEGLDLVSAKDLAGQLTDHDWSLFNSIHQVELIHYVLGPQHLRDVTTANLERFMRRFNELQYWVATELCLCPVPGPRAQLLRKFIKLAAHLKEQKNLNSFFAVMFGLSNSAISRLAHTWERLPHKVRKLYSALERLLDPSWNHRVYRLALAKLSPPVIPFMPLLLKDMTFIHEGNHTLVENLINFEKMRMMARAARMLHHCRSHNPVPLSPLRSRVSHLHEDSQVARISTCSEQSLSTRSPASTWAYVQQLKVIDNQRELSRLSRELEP

CC(C)OP(=O)(c1ccc(N(C)C)cc1)C(Nc1ccccc1)c1ccccc1 (stereo not given)
inactive: Potency [1] | Potency [2] | Potency [3] | Potency [4] | Potency [5]

O=c1nc2s/c(=C\c3ccc(-c4ccccc4[N+](=O)[O-])o3)c(=O)n2nc1-c1ccccc1
inactive: Potency [2] | Potency [3] | Potency [4] | Potency [5]
active: Potency [1] 12 µM

Cc1ccc2nc(-c3ccc(Cl)cc3)c(Cc3ccccc3C(F)(F)F)n2c1
inactive: Potency [1] | Potency [2] | activation [3] 10.6% [at 17.1 µM, percent relative to cAMP agonist control] | Potency [4] | activity change, negative = inhibition [5] 0.28% [at 30.8 µM]

COc1ccc(C2C=C(c3ccccc3)Nc3nnnn32)cc1 (stereo not given)
inactive: Potency [1] | Potency [2] | Potency [3] | Potency [4] | Potency [5]

COc1cnc(-c2ccccn2)nc1Oc1c(C)cccc1C
inactive: Potency [1] | Potency [2] | Potency [3] | Potency [4] | Potency [5]

CCC1CCCCN1CCCNC(=O)c1csc2c1CCCCC2 (stereo not given)
inactive: Potency [1] | Potency [2] | Potency [3] | Potency [4] | Potency [5]

O=C1NC(=Nc2ccccc2)S/C1=C\C=C\c1ccco1
inactive: Potency [2] | Potency [3] | Potency [4] | Potency [5]
active: Potency [1] 16.9 µM

Nc1ccc2c3c(cccc13)-c1ccccc1-2
inactive: Potency [1] | Potency [4] | Potency [5]
active: Potency [2] 100 µM | Potency [3] 100 µM

Cc1ccc(-n2nc(C(=O)N(C)c3ccc(C)c(C)c3)c3c4ccccc4n(C)c3c2=O)cc1
inactive: Potency [1] | Potency [2] | Potency [3] | outcome [4] inactive [at 12.7 µM] | Potency [5]

Clc1ccc(CSc2nncn3c2cc2occc23)cc1
inactive: Potency [2] | Potency [3] | Potency [4] | Potency [5]
active: Potency [1] 75.7 µM

Cc1cc(C)cc(NC(=O)N2CCC(CN3CCc4ccccc4C3)CC2)c1
inactive: Potency [1] | Potency [2] | Potency [3] | Potency [4] | Potency [5]

Cc1cc(C)cc(C(O)c2ncc(-c3ccccc3Cl)[nH]2)c1 (stereo not given)
inactive: Potency [1] | Potency [2] | activation [3] 2.23% [at 17.1 µM, percent relative to cAMP agonist control] | Potency [4] | activity change, negative = inhibition [5] -7.63% [at 30.8 µM]

NNc1nc2c(Cl)cccc2s1
active: Potency [4] 95.3 µM
inactive: Potency [1] | Potency [2] | Potency [3] | Potency [5]

Cc1ccc(-c2cc([C@H]3[C@@H]4C=CCC[C@@]4(C)C(=O)N3Cc3ccccc3)ccc2F)cc1
inactive: Potency [1] | Potency [2] | activation [3] -2.1% [at 17.1 µM, percent relative to cAMP agonist control] | Potency [4] | activity change, negative = inhibition [5] -9.39% [at 30.8 µM]

Cc1cccc(N=C2NC(=O)/C(=C/C=C/c3ccco3)S2)c1C
inactive: Potency [2] | Potency [3] | Potency [4] | Potency [5]
active: Potency [1] 9.53 µM

COC(=O)C1=NNCC12CC(=O)N(c1ccc(Br)cc1)C2=O (stereo not given)
inactive: Potency [1] | Potency [2] | Potency [3] | Potency [4] | Potency [5]

CC(C)(C)c1ccc(OCCC(=O)OCC(=O)Nc2ccc(N3CCOCC3)cc2)cc1
inactive: Potency [1] | Potency [2] | Potency [3] | Potency [4] | Potency [5]

COc1ccc(NC(=O)c2c(-c3ccccc3)c(-c3ccccc3)nn(C)c2=O)cc1OC
inactive: Potency [1] | Potency [2] | Potency [3] | Potency [4] | Potency [5]

C[C@H](c1ccccc1)N1C[C@@H](COCc2ccccc2)Oc2cc(N3CC[C@@H](O)C3)ccc2S1(=O)=O
inactive: Potency [1] | Potency [2] | Potency [3] | Potency [4] | Potency [5]

COC(=O)c1c(SC)nc2ccccc2c1OCc1cccc(C)c1
inactive: Potency [1] | Potency [2] | Potency [3] | Potency [4] | Potency [5]

Cc1ccc(C(NC(=O)C(C)C)c2cc([N+](=O)[O-])c3cccnc3c2O)cc1 (stereo not given)
active: Potency [1] 35.5 µM
inactive: Potency [2] | activation [3] 0.958% [at 17.1 µM, percent relative to cAMP agonist control] | Potency [4] | activity change, negative = inhibition [5] -17.2% [at 30.8 µM]

CCSc1nc2ccccc2c(OCc2ccccc2Cl)c1C(=O)OC
inactive: Potency [1] | Potency [2] | Potency [3] | Potency [4] | Potency [5]

N#C/C(=C/c1ccc(N2CCOCC2)o1)C(=O)Nc1ccccc1
inactive: Potency [1] | Potency [5]
active: Potency [2] 112 µM | Potency [3] 100 µM | Potency [4] 75.7 µM

COc1ccc(S(=O)(=O)Nc2cccc(F)c2)cc1C
inactive: Potency [1] | Potency [2] | activation [3] 1.76% [at 17.1 µM, percent relative to cAMP agonist control] | Potency [4] | activity change, negative = inhibition [5] -14.5% [at 30.8 µM]

COc1cc(Cl)c(C)cc1NC(=O)CSc1cc(Cl)ccc1Cl
active: Potency [1] 67.5 µM
inactive: Potency [2] | Potency [3] | Potency [4] | Potency [5]

CN(CCC#N)C(=O)COC(=O)c1c2c(nc3ccccc13)/C(=C/c1ccco1)CC2
inactive: Potency [2] | activation [3] -0.614% [at 17.1 µM, percent relative to cAMP agonist control] | Potency [4] | activity change, negative = inhibition [5] -6.16% [at 30.8 µM]
active: Potency [1] 3.55 µM

Cc1nc(Cl)sc1C(=O)NC(C)c1ccc(Cl)cc1 (stereo not given)
inactive: Potency [1] | Potency [2] | Potency [3] | Potency [4] | Potency [5]

Cc1nn(CCc2nn[nH]n2)c2nc(-c3ccc(C4CCCCC4)cc3)cc(C(F)(F)F)c12
active: Potency [1] 21.3 µM
inactive: Potency [2] | Potency [3] | Potency [4] | Potency [5]

CCCC1C2CN(C(C)C)CC=C2C(C#N)=C(N)C1(C#N)C#N (stereo not given)
inactive: Potency [5]
active: Potency [1] 37.9 µM | Potency [2] 35.5 µM | Potency [3] 56.2 µM | Potency [4] 33.8 µM

Cc1cccc(C(=O)Nc2cccc(C(=O)N/N=C/c3cccc(C)n3)c2)c1
inactive: Potency [1] | Potency [2] | Potency [3] | Potency [4] | Potency [5]

Cc1cc(C)c(NC(=O)Cn2c(=O)n(Cc3ccc(C(=O)NCc4ccco4)cc3)c(=O)c3sccc32)c(C)c1
active: Potency [1] 75.7 µM
inactive: Potency [2] | Potency [3] | Potency [4] | Potency [5]

Cc1ccc(OCCn2cccn2)c(C)c1
inactive: Potency [1] | Potency [2] | Potency [3] | Potency [4] | Potency [5]

O=C1CC(=O)N(CCc2ccccc2)C(=O)N1CCc1ccccc1
inactive: Potency [1] | Potency [2] | Potency [3] | Potency [4] | Potency [5]

CCOC(=O)CSc1ccc2nnc(-c3ccccc3)n2n1
inactive: Potency [1] | Potency [2] | activation [3] 7.87% [at 17.1 µM, percent relative to cAMP agonist control] | Potency [4] | activity change, negative = inhibition [5] -6.6% [at 30.8 µM]

CCOC(=O)c1ccccc1-c1csc(NS(=O)(=O)c2ccc(Cl)cc2)n1
inactive: Potency [2] | activation [3] 4% [at 17.1 µM, percent relative to cAMP agonist control] | Potency [4] | activity change, negative = inhibition [5] -28.7% [at 30.8 µM]
active: Potency [1] 31.6 µM

COc1ccc(OCc2nc3ccccc3n2Cc2ccccc2Cl)cc1
inactive: Potency [1] | Potency [2] | Potency [3] | Potency [4] | Potency [5]
